For the first assay, the target named is MSX2 (Homo sapiens, UniProt P35548 130-214). Put plainly: PBM; 200 nM protein, PBS. Particulars: dsDNA, one strand shown.
Chain of MSX2 (Homo sapiens, UniProt P35548 130-214) (P35548 130-214): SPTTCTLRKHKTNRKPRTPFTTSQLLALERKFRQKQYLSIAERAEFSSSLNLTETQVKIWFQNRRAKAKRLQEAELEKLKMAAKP
Chain of VAX1 (Homo sapiens, UniProt Q5SQQ9 86-172) (Q5SQQ9 86-172): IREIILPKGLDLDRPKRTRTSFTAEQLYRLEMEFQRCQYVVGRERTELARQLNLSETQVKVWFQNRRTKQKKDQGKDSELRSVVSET
Chain of VAX1 (Homo sapiens, UniProt Q5SQQ9 86-172, K157R) (Q5SQQ9 86-172 K157R): as the sequence (Q5SQQ9 86-172) above, with K72R counted along it
Regarding CCCTAGCG, the binding signal was 9.29 upbm affinity estimate (log intensity, higher = more binding, comparable within an allelic series). Regarding CGCTCAGC, the binding signal was 9.57 upbm affinity estimate (log intensity, higher = more binding, comparable within an allelic series). As to GAAGCAGC, the binding signal was 9.57 upbm affinity estimate (log intensity, higher = more binding, comparable within an allelic series). Turning to AGGGGCCG, the binding signal is 9.56 upbm affinity estimate (log intensity, higher = more binding, comparable within an allelic series). On to TAATCAAA, for which the binding signal was 12.4 upbm affinity estimate (log intensity, higher = more binding, comparable within an allelic series). On to ATGGAAAT, for which the binding signal was 10.7 upbm affinity estimate (log intensity, higher = more binding, comparable within an allelic series). The same measure, in the same setting: the same measure for AGCCCACC: 9.52 upbm affinity estimate (log intensity, higher = more binding, comparable within an allelic series). With GGCCAGCA, the binding signal is 9.54 upbm affinity estimate (log intensity, higher = more binding, comparable within an allelic series). The same measure, in the same setting: the same measure for AGCTATTA: 12.1 upbm affinity estimate (log intensity, higher = more binding, comparable within an allelic series); for CCTGTGCC: 9.41 upbm affinity estimate (log intensity, higher = more binding, comparable within an allelic series). For the sequence AAATATTT, the binding signal is 11.1 upbm affinity estimate (log intensity, higher = more binding, comparable within an allelic series). On to CACCAGCC, for which the binding signal is 9.42 upbm affinity estimate (log intensity, higher = more binding, comparable within an allelic series). The same measure, in the same setting: next, GAGCCGAC: 9.46 upbm affinity estimate (log intensity, higher = more binding, comparable within an allelic series).

Another assay has as its target VAX1 (Homo sapiens, UniProt Q5SQQ9 86-172). Put plainly: PBM; 200 nM protein, PBS. Particulars: dsDNA, one strand shown.
In the case of TCCGCGGA, the binding signal was 7.16 upbm affinity estimate (log intensity, higher = more binding, comparable within an allelic series). For the sequence CCCTAGCG, the binding signal is 6.79 upbm affinity estimate (log intensity, higher = more binding, comparable within an allelic series).

Take GAAGCAGC: the binding signal is 7.06 upbm affinity estimate (log intensity, higher = more binding, comparable within an allelic series). Still for that read-out and setting: the same measure for GGCCAGCA: 7.05 upbm affinity estimate (log intensity, higher = more binding, comparable within an allelic series). With GAGCCGAC, the binding signal is 7.12 upbm affinity estimate (log intensity, higher = more binding, comparable within an allelic series).

The target of the next assay is MSX2 (Homo sapiens, UniProt P35548 130-214, F161Y). Put plainly: PBM; 200 nM protein, PBS. Particulars: dsDNA, one strand shown.
Chain of MSX2 (Homo sapiens, UniProt P35548 130-214, F161Y) (P35548 130-214 F161Y): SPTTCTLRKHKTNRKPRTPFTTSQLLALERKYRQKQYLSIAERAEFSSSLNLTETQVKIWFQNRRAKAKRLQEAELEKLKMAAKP
Turning to CAGGGCCA, the binding signal was 9.56 upbm affinity estimate (log intensity, higher = more binding, comparable within an allelic series). Regarding CATACTAA, the binding signal is 10.6 upbm affinity estimate (log intensity, higher = more binding, comparable within an allelic series).

As to CCACTGGC, the binding signal is 9.68 upbm affinity estimate (log intensity, higher = more binding, comparable within an allelic series).

For CGGCGGCA, the binding signal is 9.41 upbm affinity estimate (log intensity, higher = more binding, comparable within an allelic series). Turning to GAGGTGGC, the binding signal is 9.41 upbm affinity estimate (log intensity, higher = more binding, comparable within an allelic series). Still for that read-out and setting: the same measure for GCTCCAGC: 9.5 upbm affinity estimate (log intensity, higher = more binding, comparable within an allelic series).

For the sequence ATTAAGAA, the binding signal is 11.7 upbm affinity estimate (log intensity, higher = more binding, comparable within an allelic series). CATTTTGA: the binding signal was 10.5 upbm affinity estimate (log intensity, higher = more binding, comparable within an allelic series). Consider AGGGGGAG, for which the binding signal is 9.49 upbm affinity estimate (log intensity, higher = more binding, comparable within an allelic series). On the same count and under the same terms, next, AGCGCCGG: 9.52 upbm affinity estimate (log intensity, higher = more binding, comparable within an allelic series); GACCTCCC: 9.44 upbm affinity estimate (log intensity, higher = more binding, comparable within an allelic series); TCCGCGGA: 9.53 upbm affinity estimate (log intensity, higher = more binding, comparable within an allelic series). The same measure, in the same setting: the same measure for AATTACTG: 12.9 upbm affinity estimate (log intensity, higher = more binding, comparable within an allelic series); for AGCGGGGC: 9.55 upbm affinity estimate (log intensity, higher = more binding, comparable within an allelic series); for AGCGGCCT: 9.44 upbm affinity estimate (log intensity, higher = more binding, comparable within an allelic series). Same read-out and setting: next, CCTACGGC: 9.63 upbm affinity estimate (log intensity, higher = more binding, comparable within an allelic series); AGGCGTGA: 9.36 upbm affinity estimate (log intensity, higher = more binding, comparable within an allelic series). As for GAGGAAGC, the binding signal is 9.52 upbm affinity estimate (log intensity, higher = more binding, comparable within an allelic series). On the same count and under the same terms, the same measure for CCCTAGCG: 9.37 upbm affinity estimate (log intensity, higher = more binding, comparable within an allelic series); for CGCTCAGC: 9.59 upbm affinity estimate (log intensity, higher = more binding, comparable within an allelic series). For the sequence GAAGCAGC, the binding signal was 9.57 upbm affinity estimate (log intensity, higher = more binding, comparable within an allelic series).

Consider AGGGGCCG, for which the binding signal was 9.42 upbm affinity estimate (log intensity, higher = more binding, comparable within an allelic series). On the same count and under the same terms, the same measure for TAATCAAA: 12.1 upbm affinity estimate (log intensity, higher = more binding, comparable within an allelic series); for ATGGAAAT: 10.6 upbm affinity estimate (log intensity, higher = more binding, comparable within an allelic series); for AGCCCACC: 9.47 upbm affinity estimate (log intensity, higher = more binding, comparable within an allelic series). Consider GGCCAGCA, for which the binding signal is 9.57 upbm affinity estimate (log intensity, higher = more binding, comparable within an allelic series).

In the case of AGCTATTA, the binding signal was 11.9 upbm affinity estimate (log intensity, higher = more binding, comparable within an allelic series). Turning to CCTGTGCC, the binding signal was 9.42 upbm affinity estimate (log intensity, higher = more binding, comparable within an allelic series). Consider AAATATTT, for which the binding signal was 11 upbm affinity estimate (log intensity, higher = more binding, comparable within an allelic series). With CACCAGCC, the binding signal was 9.47 upbm affinity estimate (log intensity, higher = more binding, comparable within an allelic series).

Turning to GAGCCGAC, the binding signal was 9.31 upbm affinity estimate (log intensity, higher = more binding, comparable within an allelic series).

A further assay deals with VAX1 (Homo sapiens, UniProt Q5SQQ9 86-172, T142I). Put plainly: PBM; 200 nM protein, PBS. Particulars: dsDNA, one strand shown.
Chain of VAX1 (Homo sapiens, UniProt Q5SQQ9 86-172, T142I) (Q5SQQ9 86-172 T142I): as the sequence (Q5SQQ9 86-172) above, with T57I counted along it
Consider TCCGCGGA, for which the binding signal is 7.5 upbm affinity estimate (log intensity, higher = more binding, comparable within an allelic series). Take CCCTAGCG: the binding signal is 7.2 upbm affinity estimate (log intensity, higher = more binding, comparable within an allelic series). Regarding GAAGCAGC, the binding signal was 7.19 upbm affinity estimate (log intensity, higher = more binding, comparable within an allelic series). Same read-out and setting: next, GGCCAGCA: 7.11 upbm affinity estimate (log intensity, higher = more binding, comparable within an allelic series); GAGCCGAC: 7.21 upbm affinity estimate (log intensity, higher = more binding, comparable within an allelic series).

Another assay concerns the target VAX1 (Homo sapiens, UniProt Q5SQQ9 86-172, K157R). Briefly: PBM; 200 nM protein, PBS. Particulars: dsDNA, one strand shown.
For TCCGCGGA, the binding signal was 7.45 upbm affinity estimate (log intensity, higher = more binding, comparable within an allelic series).

Take CCCTAGCG: the binding signal is 6.92 upbm affinity estimate (log intensity, higher = more binding, comparable within an allelic series). The same measure, in the same setting: the same measure for GAAGCAGC: 6.96 upbm affinity estimate (log intensity, higher = more binding, comparable within an allelic series). GGCCAGCA: the binding signal was 7.17 upbm affinity estimate (log intensity, higher = more binding, comparable within an allelic series). Still for that read-out and setting: the same measure for GAGCCGAC: 7.3 upbm affinity estimate (log intensity, higher = more binding, comparable within an allelic series).

The values above are taken from article PMC11006913.
